# Source: the supplement of paper PMC7156485
# ± gives the standard deviation of the averaged measurements.
# Columns and labels:
# Details in all cases: concentration: 10 µM; 24 h
# HCC1569 [1] = test: cell number relative to DMSO (% of DMSO); higher = more cells (less growth inhibition / toxicity)
# In short: (§1)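 H1.0 nuclear intensity or cell number is expressed as percent of the plate control, with the median of replicates taken. HCC1569 and TDF cells were treated with compounds at 10 µM for 24 h at 37 °C, in triplicate, then fixed and immunostained for H1.0 with DAPI as a nuclear stain. HCC1569 values were smoothed to correct for positional effects.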
# TDF [2] = test: as above
# In short: as §1
# TDF [3] = test: H1.0 immunofluorescence intensity relative to DMSO (% of DMSO); higher = stronger H1.0 induction, active = 120 or more
# In short: as §1
# HCC1569 [4] = test: H1.0 immunofluorescence intensity relative to DMSO (% of DMSO); higher = stronger H1.0 induction, active = 140 or more
# In short: as §1
# 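Throughout, for H1.0 immunofluorescence intensity relative to DMSO: TDF is a line of transformed human dermal fibroblasts of mesenchymal origin.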
# 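Throughout, for cell number relative to DMSO: TDF denotes transformed human dermal fibroblasts of mesenchymal origin.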
Structure (SMILES),cell number (HCC1569 [1]),cell number (TDF [2]),H1.0 immunofluorescence intensity (TDF [3]),H1.0 immunofluorescence intensity (HCC1569 [4])
COc1cc(C(O)CN)ccc1O.Cl (racemic),102,111,92.5 (inactive),94.7 (inactive)
CN1CCC23CCCCC2C1Cc1ccc(O)cc13.O=C(O)C(O)C(O)C(=O)O [Dextrorphan D-tartrate],103,105,93.1 (inactive),89.2 (inactive)
C=C(C)C1C2OC(=O)C1C1(O)CC3OC34C(=O)OC2C14C (stereo unspecified) [Picrotoxinin],105,105,95.4 (inactive),90.9 (inactive)
Cc1cc(O)c2c(=O)c3c(O)cc(O)c4c5c(O)cc(O)c6c(=O)c7c(O)cc(C)c8c1c2c(c34)c(c78)c65 [Hypericin],103 ± 2.1,100 ± 2.6,96.3 (inactive),94.4 (inactive)
"CC(=O)C1CCC2C3CCC4CC(O)CCC4(C)C3C(=O)CC12C (stereo not drawn) [5alpha-Pregnan-3alpha-ol-11,20-dione]",107,108,94.1 (inactive),98.7 (inactive)
CCCn1c(=O)c2[nH]c(C3CCCC3)nc2n(CCCOC(=O)c2ccc(S(=O)(=O)F)cc2)c1=O,99.7,110,90.1 (inactive),77.2 (inactive)
CC1OC(C[N+](C)(C)C)CC1O.[Cl-] (racemic),102,101,96.4 (inactive),92 (inactive)
COC1=CC(=O)OC(C=Cc2ccccc2)C1 (racemic),104,92,95.5 (inactive),83 (inactive)
"c1cc2c(cc1C1OCC3C(c4ccc5c(c4)OCO5)OCC13)OCO2 (single isomer, unassigned; (-)) [(-)-Asarinin]",98.4,99.2,101 (inactive),88.6 (inactive)
CC1C=CC=CCCC=CC=CC=CC=CC(OC2OC(C)C(O)C(N)C2O)CC2OC(O)(CC(O)C(O)CCC(O)CC(O)CC(O)CC(=O)OC(C)C(C)C1O)CC(O)C2C(=O)O (stereo unspecified) [Nystatin],101,105,103 (inactive),104 (inactive)
CN1CC(C(=O)NC2(C)OC3(O)C4CCCN4C(=O)C(Cc4ccccc4)N3C2=O)CC2c3cccc4[nH]cc(c34)CC21.CS(=O)(=O)O (stereo unspecified) [Dihydroergotamine mesylate],98.8,102,92.6 (inactive),105 (inactive)
CC1CC=CC2C3OC3(C)C(C)C3C(Cc4ccccc4)NC(=O)C23OC(=O)OC=CC(C)(O)C1=O (stereo unspecified) [Cytochalasin E],63.3,32.4,226 (active),247 (active)
CC1CCC2C(C)C3CCC4(O)C(CC5C4CC(=O)C4CC(=O)CCC45C)C3CN2C1 (stereo unspecified) [Sevedindione],99.8,110,91.7 (inactive),85 (inactive)
NC(N)=Nc1ccc2[nH]c3c(c2c1)CC1(O)C2Cc4ccc(O)c5c4C1(CCN2CC1CC1)C3O5.O=C(O)C(F)(F)F.O=C(O)C(F)(F)F (stereo unspecified) [Guanidinyl-naltrindole di-trifluoroacetate],93.6,83.5,104 (inactive),115 (inactive)
Br.CCCN(CCC)C1CCc2ccc(O)cc2C1 (stereo not drawn) [R-(+)-7-Hydroxy-DPAT hydrobromide],99.8,110,103 (inactive),101 (inactive)
C=C1CC2C(CCC3(C)C(=O)CCC23)C2(C)C=CC(=O)C=C12 (stereo unspecified) [Exemestane],101,97.4,98.1 (inactive),102 (inactive)
COC1=CC(=O)OC(C=Cc2ccc3c(c2)OCO3)C1 (stereo unspecified) [Methysticin],106,106,90.6 (inactive),89 (inactive)
CC(C)NC(C)Cc1ccc(I)cc1.Cl (stereo unspecified) [Iofetamine hydrochloride],105,113,91.5 (inactive),91.7 (inactive)
COC1=CC2C3Cc4ccc(OC)c(O)c4C2(CCN3C)CC1=O (stereo unspecified) [Sinomenine],101,95.5,94.1 (inactive),83.8 (inactive)
COc1ccc(C(=O)OC2CC3CCC(C2)N3C)cc1OC (stereo unspecified) [Convolvamine],105,96.1,97.8 (inactive),90 (inactive)
CCOP(=O)(OCC)C(C)NC(=O)N(CCCl)N=O (stereo unspecified),100,80.1,102 (inactive),90.6 (inactive)
"Ic1ccccc1CNC1C2CCN(CC2)C1C(c1ccccc1)c1ccccc1.O=C(O)C(=O)O [L-703,606 oxalate]",85.3,91.8,114 (inactive),128 (inactive)
Cc1c(C(C)C2NCC(C)CC2O)ccc2c1CC1C2CC=C2CC(O)CCC21C (stereo unspecified) [Veratramine],96.7,88.6,104 (inactive),90.2 (inactive)
CC(C)Oc1cccnc1N(C)C1CCN(Cc2ccccc2)CC1.O=C(O)C=CC(=O)O,103,106,99 (inactive),112 (inactive)
O=C1NCN(c2ccccc2)C12CCN(CC1COc3ccccc3O1)CC2 (stereo unspecified) [Spiroxatrine],98.9,105,101 (inactive),97.4 (inactive)
Nc1ccncc1 [4-Aminopyridine],101,103,95.3 (inactive),88 (inactive)
CCCCCCCCCCCCCCCCOCC(COP(=O)([O-])OCC[N+](C)(C)C)OC(C)=O (stereo not drawn) [Enantio-PAF C16],100,106,93.7 (inactive),94 (inactive)
CCNC1=Nc2ccc(Cl)cc2C(C)(c2ccccc2)O1.Cl (stereo unspecified),92.5,105,97.3 (inactive),141 (active)
CS(=O)(=O)O.S=C=Nc1cccc(C2(N3CCCCC3)CCCCC2)c1 [Metaphit methanesulfonate],106,107,83.4 (inactive),94.5 (inactive)
